Reference: PubChem BioAssay AID1159580 (chemical genetic matrix, 2015)
About 2,000 (36%) of roughly 5,500 compounds were called active. Another 18% or so got no clear call; they are omitted. Rule as the data show it: active = normalized growth mostly below about 0.91 (no sharp cut-off); inconclusive = no clear call, values can overlap the other calls; inactive = mostly above about 0.92. Some of the results follow. Where a SMILES comes first, the peptide text is derived from it.

Experiment: chemical genetic growth profiling, strain panel (AID 1159580);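 also: tested at 20 µM; growth read once vehicle control cultures reached saturation at 30 °C; 1 = growth at the plate median or of vehicle wells; lower values mean less growth of the strain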
Conditions: growth OD

Measured: normalized growth

CC(=O)N[C@@H](CC(=O)O)C(=O)N[C@@H](CCC(=O)O)C(=O)O (Ac-Asp-Glu-OH)
inactive: S. cerevisiae deletion strains, locus YJR075W, strain HOC1, stronger effect = lower value 1.01 | S. cerevisiae deletion strains, locus YKL009W, strain mrt4, stronger effect = lower value 0.987 | S. cerevisiae deletion strains, locus YKL068W, stronger effect = lower value 0.997 | S. cerevisiae deletion strains, locus YKL085W, strain MDH1 (second series), stronger effect = lower value 0.985 | S. cerevisiae deletion strains, locus YKL085W, strain MDH1, stronger effect = lower value 0.985 | S. cerevisiae deletion strains, locus YKL160W, strain elf1, stronger effect = lower value 1.01 | S. cerevisiae deletion strains, locus YKL190W, strain CNB1, stronger effect = lower value 1.02 | S. cerevisiae deletion strains, locus YKR001C, strain vps1, stronger effect = lower value 0.989 | S. cerevisiae deletion strains, locus YKR026C, strain gcn3, stronger effect = lower value 1 | S. cerevisiae deletion strains, locus YKR091W, strain srl3, stronger effect = lower value 0.996 | S. cerevisiae deletion strains, locus YLL001W, strain dnm1, stronger effect = lower value 0.994 | S. cerevisiae deletion strains, locus YLL026W, stronger effect = lower value 1 | S. cerevisiae deletion strains, locus YLL041C, strain sdh2, stronger effect = lower value 1 | S. cerevisiae deletion strains, locus YLR027C, strain aat2, stronger effect = lower value 1.01 | S. cerevisiae deletion strains, locus YLR039C, strain RIC1, stronger effect = lower value 1.04 | S. cerevisiae deletion strains, locus YLR058C, strain SHM2, stronger effect = lower value 1.01 | S. cerevisiae deletion strains, locus YLR102C, strain apc9, stronger effect = lower value 0.984 | S. cerevisiae deletion strains, locus YLR113W, strain HOG1, stronger effect = lower value 0.987 | S. cerevisiae deletion strains, locus YLR221C, strain rsa3, stronger effect = lower value 1 | S. cerevisiae deletion strains, locus YLR258W, strain gsy2, stronger effect = lower value 0.992 | S. cerevisiae deletion strains, locus YLR262C, strain YPT6 (second series), stronger effect = lower value 1.02 | S. cerevisiae deletion strains, locus YLR262C, strain YPT6, stronger effect = lower value 1.04 | S. cerevisiae deletion strains, locus YLR268W, strain sec22, stronger effect = lower value 0.981 | S. cerevisiae deletion strains, locus YLR320W, strain mms22, stronger effect = lower value 1 | S. cerevisiae deletion strains, locus YLR330W, strain CHS5, stronger effect = lower value 1.02 | S. cerevisiae deletion strains, locus YLR342W, strain FKS1 (second series), stronger effect = lower value 0.996 | S. cerevisiae deletion strains, locus YLR342W, strain FKS1, stronger effect = lower value 1 | S. cerevisiae deletion strains, locus YLR357W, strain rsc2, stronger effect = lower value 0.987 | S. cerevisiae deletion strains, locus YLR370C, strain arc18, stronger effect = lower value 1.02 | S. cerevisiae deletion strains, locus YLR371W, strain rom2, stronger effect = lower value 0.99 | S. cerevisiae deletion strains, locus YLR384C, strain iki3, stronger effect = lower value 0.998 | S. cerevisiae deletion strains, locus YLR418C, strain cdc73, stronger effect = lower value 0.982 | S. cerevisiae deletion strains, locus YML016C, strain PPZ1, stronger effect = lower value 1.02 | S. cerevisiae deletion strains, locus YML032C, strain rad52, stronger effect = lower value 0.985 | S. cerevisiae deletion strains, locus YML120C, strain ndi1, stronger effect = lower value 1.01 | S. cerevisiae deletion strains, locus YML124C, strain tub3, stronger effect = lower value 0.984 | S. cerevisiae deletion strains, locus YMR058W, strain fet3, stronger effect = lower value 1.01 | S. cerevisiae deletion strains, locus YMR078C, strain ctf18, stronger effect = lower value 1 | S. cerevisiae deletion strains, locus YMR125W, strain sto1, stronger effect = lower value 0.987 | S. cerevisiae deletion strains, locus YMR129W, stronger effect = lower value 1.01 | S. cerevisiae deletion strains, locus YMR205C, strain PFK2, stronger effect = lower value 0.967 | S. cerevisiae deletion strains, locus YMR223W, strain ubp8, stronger effect = lower value 0.983 | S. cerevisiae deletion strains, locus YMR231W, strain pep5, stronger effect = lower value 1.01 | S. cerevisiae deletion strains, locus YMR263W, strain SAP30, stronger effect = lower value 1.03 | S. cerevisiae deletion strains, locus YMR307W, strain GAS1, stronger effect = lower value 1.01 | S. cerevisiae deletion strains, locus YNL067W, strain RPL9B, stronger effect = lower value 1.02 | S. cerevisiae deletion strains, locus YNL071W, strain lat1, stronger effect = lower value 1.02 | S. cerevisiae deletion strains, locus YNL128W, strain TEP1, stronger effect = lower value 1.02 | S. cerevisiae deletion strains, locus YNL153C, strain GIM3, stronger effect = lower value 1.01 | S. cerevisiae deletion strains, locus YNL183C, strain NPR1, stronger effect = lower value 0.894 | S. cerevisiae deletion strains, locus YNL209W, strain ssb2, stronger effect = lower value 0.997 | S. cerevisiae deletion strains, locus YNL233W, strain BNI4, stronger effect = lower value 1.02 | S. cerevisiae deletion strains, locus YNL248C, strain rpa49, stronger effect = lower value 1.01 | S. cerevisiae deletion strains, locus YNL250W, strain rad50, stronger effect = lower value 0.982 | S. cerevisiae deletion strains, locus YNL271C, strain bni1, stronger effect = lower value 0.984 | S. cerevisiae deletion strains, locus YNL298W, strain CLA4, stronger effect = lower value 0.987 | S. cerevisiae deletion strains, locus YNL307C, strain MCK1, stronger effect = lower value 0.988 | S. cerevisiae deletion strains, locus YNL322C, strain KRE1 (second series), stronger effect = lower value 1 | S. cerevisiae deletion strains, locus YNL322C, strain KRE1, stronger effect = lower value 1.01 | S. cerevisiae deletion strains, locus YNR049C, strain mso1, stronger effect = lower value 1.01 | S. cerevisiae deletion strains, locus YNR052C, strain pop2, stronger effect = lower value 0.991 | S. cerevisiae deletion strains, locus YOL006C, strain TOP1, stronger effect = lower value 1.03 | S. cerevisiae deletion strains, locus YOL012C, strain htz1 0.942 | S. cerevisiae deletion strains, locus YOL147C, strain pex11, stronger effect = lower value 0.987 | S. cerevisiae deletion strains, locus YOR001W, strain rrp6, stronger effect = lower value 1.01 | S. cerevisiae deletion strains, locus YOR061W, strain CKA2, stronger effect = lower value 1.01 | S. cerevisiae deletion strains, locus YOR069W, strain VPS5, stronger effect = lower value 1.01 | S. cerevisiae deletion strains, locus YOR070C, strain gyp1, stronger effect = lower value 1.01 | S. cerevisiae deletion strains, locus YOR080W, strain dia2, stronger effect = lower value 0.988 | S. cerevisiae deletion strains, locus YOR083W, strain WHI5, stronger effect = lower value 1.01 | S. cerevisiae deletion strains, locus YOR106W, strain vam3, stronger effect = lower value 1.02 | S. cerevisiae deletion strains, locus YOR136W, strain idh2, stronger effect = lower value 0.99 | S. cerevisiae deletion strains, locus YOR144C, strain elg1, stronger effect = lower value 1 | S. cerevisiae deletion strains, locus YOR184W, strain ser1, stronger effect = lower value 0.979 | S. cerevisiae deletion strains, locus YOR231W, strain MKK1, stronger effect = lower value 0.982 | S. cerevisiae deletion strains, locus YOR265W, strain rbl2, stronger effect = lower value 1.01 | S. cerevisiae deletion strains, locus YOR270C, strain vph1, stronger effect = lower value 1.1 | S. cerevisiae deletion strains, locus YOR290C, strain snf2, stronger effect = lower value 0.975 | S. cerevisiae deletion strains, locus YOR316C, strain cot1, stronger effect = lower value 0.997 | S. cerevisiae deletion strains, locus YPL051W, strain arl3, stronger effect = lower value 1.01 | S. cerevisiae deletion strains, locus YPL055C, strain LGE1, stronger effect = lower value 1.02 | S. cerevisiae deletion strains, locus YPL078C, strain atp4, stronger effect = lower value 1.03 | S. cerevisiae deletion strains, locus YPL106C, strain sse1, stronger effect = lower value 0.975 | S. cerevisiae deletion strains, locus YPL240C, strain hsp82, stronger effect = lower value 1.01 | S. cerevisiae deletion strains, locus YPL241C, strain CIN2, stronger effect = lower value 1.01 | S. cerevisiae deletion strains, locus YPL256C, strain CLN2, stronger effect = lower value 1.01 | S. cerevisiae deletion strains, locus YPR119W, strain clb2, stronger effect = lower value 0.99 | S. cerevisiae deletion strains, locus YPR141C, strain kar3, stronger effect = lower value 0.995 | S. cerevisiae deletion strains, locus YPR163C, strain tif3, stronger effect = lower value 0.99 | S. cerevisiae deletion strains, locus YPR167C, strain met16, stronger effect = lower value 0.991 | S. cerevisiae deletion strains, strain wtn01, stronger effect = lower value 0.989 | S. cerevisiae strains, strain wild type, stronger effect = lower value 1
